From PubChem BioAssay (NCI) come the findings set out here.

About 83,000 compounds went through this panel and 20% of them were active in at least one assay; those are over-represented in the sample as a whole.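 Cell lines were cultured in 96-well plates, exposed to a single compound concentration, and assessed for percent growth 48 hours later.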 Values without a mark were called inactive. The source made the active and inactive calls. Rule for the calls: active = growth percent below 10; inactive = the rest.

What all share (assay): NCI-60 one-dose screen, 48 h (100 = growth as untreated, 0 = no growth, -100 = all killed)
Common to all, as to conditions: 10 µM unless noted

The subject of test [1] is HCT-15 colon.
Test [2] deals with HT29 colon.
The subject of test [3] is SNB-75 CNS.
Test [4] deals with SNB-19 CNS.
Test [5] deals with U251 CNS.
The test system of test [6] is PC-3 prostate.
Test [7] concerns SK-MEL-5 melanoma.
In test [8] the test system is UACC-62 melanoma.
Test [9] deals with LOX IMVI melanoma.
Test [10] concerns SK-MEL-28 melanoma.

Regarding `O=C(/C(=C/c1ccc([N+](=O)[O-])cc1)SCc1ccc(Cl)cc1)c1ccc(F)cc1`, the growth in test [1] is -16.5% (active); in test [2], -2.26% (active); in [3] it was 82.3%; in [4] it was 35.6%; in test [5], -9.2% (active); in test [6] it was 41.4%. The growth in [7] was 69.9%; in [8], 33.8%; in [9] it was -18.3% (active); in [10] it was 95.8%.

Regarding `Cc1c(O)c(=O)ccn1-c1nc2ccccc2s1`, the growth in test [1] is 38.2%; in [2], 93.8%; in [3], 95.7%; in test [4], 110%; in test [5] it was 84.1%; in test [6] it was 90.4%. The growth in test [7] was 96.2%; in test [8] it was 98.3%; in [9], 86.7%; in test [10], 107%.

For the compound `O=C(Nc1cccc(-c2cccc(F)c2)c1)C1CCN(Cc2cccc3cccnc23)CC1`, the growth in test [1] was 19.5%; in test [2], 0.443% (active); in test [3] it was 53.6%; in test [4] it was 77%; in [5], 44.4%; in test [6] it was 51.1%. In addition, the growth is 35.2% in test [7], -44.8% (active) in test [8], 3.29% (active) in test [9] and -40.2% (active) in test [10].

On to `COc1cc(C)ccc1Oc1nc(Nc2ccc(N3CCOCC3)cc2)ncc1N=Cc1cc(C(F)(F)F)cc(C(F)(F)F)c1`, for which the growth in [1] is 92%; in [2], 64.5%; in test [3], 40.1%; in test [4], 94.4%; in [5], 71.5%; in test [6] it was 77.4%. The growth is 91% in [7], 81% in [8], 61.3% in test [9] and 96.7% in test [10].

As to `O=C(CCc1nnco1)c1nc2ccc([N+](=O)[O-])cc2[nH]1`, the growth in test [1] was 105%; in test [2], 103%; in test [3], 104%; in test [4], 108%; in test [5], 107%; in test [6] it was 96.1%. Moreover, the growth in test [7] was 109%; in test [8] it was 96.7%; in test [9], 93.2%; in [10], 111%.

Regarding `O=C(C[n+]1cccc2cc(Cl)ccc21)c1ccc2c(c1)CCCC2`, the growth in test [1] was 95.5%; in [2], 5.56% (active); in [3], 19.8%; in test [4] it was 23.2%; in [5] it was -28.9% (active); in test [6], 16.1%. The growth was -29% (active) in test [7], 17.3% in [8], 11.9% in test [9] and 19.8% in [10].

On to `COC(=O)c1ccc2c(c1)n(Cc1ccc3ccccc3c1)c[n+]2Cc1ccc2ccccc2c1`, for which the growth in test [1] is 98.6%; in [2], 10.1%; in test [3] it was 60.1%; in [4], 33.1%; in [5] it was 32.9%; in test [6], 29.6%. The growth in test [7] was 4.24% (active); in test [8] it was -15.9% (active); in test [9] it was 23.9%; in test [10], 21.6%.

As for `Nc1c(C(=O)Nc2cccc3ccccc23)sc2nc3c(cc12)COCC3`, the growth in [1] was 32.2%; in test [2], 12.4%; in test [3], 30.9%; in [4], 33.4%; in [5], 30%; in [6], 53.5%. Further, the growth in test [7] was 31%; in [8] it was 30.2%; in test [9] it was 42.7%; in [10], 60.6%.

`CCN(CC)c1ccc2c(c1)Oc1nc(N)c(C#N)c(N)c1C2Sc1ccc(OC)cc1` (stereo not given): the growth was 2.89% (active) in test [1]; -61.6% (active) in test [2]; -10% (active) in test [3]; 20.9% in test [4]; -36.4% (active) in test [5]; 1.15% (active) in test [6]. In addition, the growth in test [7] was 1.93% (active); in test [8], -16.9% (active); in test [9] it was -63.6% (active); in test [10] it was 29.3%.

For the compound `COc1cc(/C=C/C(=O)c2ccc(NC(=O)CSc3nnc(-c4cc(OC)c(OC)c(OC)c4)n3-c3ccccc3)cc2)cc(OC)c1OC`, the growth in [1] was -37.6% (active); in [2], 1.25% (active); in [3], 45.4%; in [4] it was 35.8%; in test [5], -8.68% (active); in test [6], 28%. The growth is 17.6% in test [7], 20.8% in [8], -52.3% (active) in test [9] and 33.3% in test [10].

On to `CCCS(=O)(=O)Nc1ccc(F)c(C(=O)c2c[nH]c3ncc(-c4ccc(OCCCC5CCCCN5)nc4)cc23)c1F` (stereo not given), for which the growth is 102% in [1]; 2.79% (active) in test [2]; 19.4% in test [3]; 77.5% in test [4]; 61.2% in [5]; 53% in [6]. In addition, the growth in test [7] is 44.7%; in test [8], -22% (active); in test [9], 32.8%; in [10], -1.65% (active).

Turning to `C#C[C@@]1(O)[C@@H](CO)O[C@@H](n2cnc3c(-c4ccccc4)ncnc32)[C@@H]1O`, the growth in [1] is 98%; in test [2], 101%; in test [3] it was 85.7%; in test [4], 112%; in test [5], 104%; in test [6], 95.5%. Further, the growth in [7] is 104%; in [8], 108%; in test [9] it was 94.6%; in [10], 111%.

In the case of `Cn1c2ccccc2c2c(OC(=O)c3ccccc3)c3c(nc21)-c1ccccc1C3`, the growth in test [1] is 105%; in test [2], 92.1%; in test [3], 90.8%; in test [4] it was 105%; in [5], 107%; in test [6], 87.3%. The growth was 96.6% in test [7], 92.5% in test [8], 88.3% in [9] and 111% in test [10].

Turning to `CCCCc1n(Cc2ccc3ccccc3c2)c2ccccc2[n+]1Cc1ccc2ccccc2c1`, the growth in [1] was -89.2% (active); in [2] it was -74.8% (active); in [3] it was -9.62% (active); in test [4] it was -92.5% (active); in test [5] it was -87.2% (active); in [6], -76.8% (active). The growth in test [7] was -100% (active); in test [8], -92.3% (active); in [9], -93.5% (active); in test [10] it was -92.9% (active).

In the case of `COc1ccc(C2CC(c3ccc(OC)cc3O)=NN2c2ccc(S(N)(=O)=O)cc2)cc1` (stereo not given), the growth was 33.6% in test [1]; 33.7% in [2]; 58.2% in [3]; 59.5% in [4]; 40.9% in test [5]; 15.5% in test [6]. Besides, the growth in test [7] is 49%; in test [8], 38.1%; in [9], 52.5%; in test [10], 56.1%.

For the compound `O=C(Nc1ccc2ncnc(Nc3ccc(F)c(Cl)c3)c2c1)c1ccccc1`, the growth in test [1] was 52.1%; in test [2], 79%; in test [3] it was 28.5%; in test [4], 76.8%; in test [5] it was 42.8%; in [6] it was 72.7%. Moreover, the growth in test [7] is 86.5%; in test [8], 92.2%; in test [9], 63.9%; in [10] it was 97.5%.

For `CC(/C=C/c1ccccc1)=N/NC(=O)c1ccncc1`, the growth is 100% in [1]; 108% in test [2]; 97.7% in test [3]; 102% in test [4]; 98.3% in [5]; 92.5% in test [6]. In addition, the growth in [7] was 100%; in [8] it was 94.1%; in [9] it was 99.5%; in test [10], 118%.

For `c1ccc(-c2cn3ccnc3c(-c3ccc4c(c3)ncn4C3CCCCC3)n2)cc1`, the growth was 80.9% in test [1]; 90.8% in test [2]; 94.4% in [3]; 98.3% in test [4]; 95.6% in [5]; 86.5% in test [6]. Also, the growth in [7] was 94.3%; in [8], 98%; in test [9], 95.1%; in [10], 111%.

With `COc1ccc2nc3nc4ccc[nH]c4cc3c2c1`, the growth was 82.9% in test [1]; 97.7% in test [2]; 82.5% in test [3]; 105% in test [4]; 94.8% in [5]; 93.2% in [6]. The growth is 88.6% in test [7], 105% in [8], 95.1% in test [9] and 110% in test [10].

Consider `CCOC(=O)C1=C(C)n2nc(CC#N)c(C#N)c2NC1c1ccc(Cl)cc1` (stereo not given), for which the growth in test [1] is 97.1%; in test [2], 111%; in test [3], 86.1%; in [4], 106%; in [5], 107%; in test [6], 91.3%. In addition, the growth was 98.3% in test [7], 94.4% in test [8], 94.7% in [9] and 101% in test [10].

On to `O=c1cc(/C=N\Nc2nc(-c3ccc(Cl)cc3Cl)cs2)c2cc(Cl)ccc2o1`, for which the growth in test [1] is 90.7%; in [2], 99.3%; in [3] it was 80.6%; in test [4], 106%; in test [5], 101%; in [6], 80.1%. Besides, the growth was 86.3% in [7], 80.6% in test [8], 89.8% in test [9] and 90.6% in test [10].

`COc1cc(/C=C/C(=O)/C=C/c2cc3ccc(Cl)cc3n(Cc3ccccc3)c2=O)ccc1O`: the growth in test [1] was -46.1% (active); in [2], -46.5% (active); in [3], 63.3%; in test [4], 13.3%; in test [5], -64.7% (active); in test [6], -2.36% (active). Moreover, the growth was -80.5% (active) in test [7], -56% (active) in [8], -90% (active) in test [9] and 3.48% (active) in [10].

`C=C1C(=O)O[C@H]2[C@H]1CC/C(COC(=O)Nc1nc3ccccc3[nH]1)=C\CC[C@@]1(C)O[C@@H]21`: the growth was 25.3% in [1]; 42.2% in test [2]; 75.7% in test [3]; 91.1% in test [4]; 90.2% in [5]; 67.5% in test [6]. Moreover, the growth in [7] is 83.7%; in test [8], 53.9%; in test [9], 69.6%; in test [10], 61.4%.

Take `COc1cc(/C=C/C(=O)/C=C/c2cc3ccc(Cl)cc3[nH]c2=O)ccc1O`: the growth in [1] was 52.4%; in test [2], 5.63% (active); in test [3], 74.4%; in test [4], 76.5%; in test [5] it was 19.6%; in test [6], 56.2%. Moreover, the growth in [7] is 60.8%; in [8], 53.1%; in [9] it was 19.8%; in test [10], 98.8%.

In the case of `O=C(Nc1nc(-c2ccccc2Cl)cs1)c1cc(-c2ccc(Br)cc2)nc2ccccc12`, the growth is 61.6% in test [1]; 37.4% in test [2]; 96.8% in test [3]; 71% in test [4]; 46.1% in [5]; 43.1% in test [6]. The growth in [7] was 27.9%; in test [8], 48.8%; in test [9], 50%; in test [10] it was 80.3%.

On to `O=C1CCC23OC(C(O)c4ccccc4N12)C1C(Br)=NOC13` (stereo not given), for which the growth was 97.4% in test [1]; 106% in test [2]; 80.8% in test [3]; 108% in test [4]; 107% in test [5]; 99.2% in test [6]. For the same compound, the growth in [7] was 111%; in [8] it was 109%; in test [9], 99.7%; in [10] it was 106%.
